Reference: PubChem BioAssay AID1347416 (National Center for Advancing Translational Sciences (NCATS), 2020)
The campaign covered roughly 4,100 compounds. About 1,600 (39%) were called active. Not shown: some 25% with an inconclusive outcome. The list shows a part of the results. Values without a mark were called inactive. Calls come from the whole dose curve; as a rule, active = well fitted inhibition curve with a large enough effect; inconclusive = small, poorly fitted or top-dose-only effect; inactive = no such curve, though single readings can be large or run the other way.

Test: qHTS Validation assay for Inhibitors of Plasmodium falciparum Dd2 growth in vitro; note: nearly all actives have a fitted effect of over 70% in size
Details: P. falciparum Dd2 in RBCs, SYBR Green growth, 72 h; series mostly up to 28.7 µM; activity change, negative = inhibition: at the top concentration
In short: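 P. falciparum Dd2-infected red blood cells (2.5% hematocrit, 0.3% parasitemia) grown 72 h at 37 °C under 5% O2 with compounds in a titration, 29 uM to 0.5 nM final. Growth read as SYBR Green-1 fluorescence after ~16 h lysis; artesunate 300 nM as positive control.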
% is set by controls: 0 for no effect and ±100 for the full control effect; potency is the fitted concentration of half-maximal effect.

Structure (SMILES)	activity change, negative = inhibition	Potency
O=C(Nc1ccc(S(=O)(=O)N2CCOCC2)cc1)c1cc(-c2cc(Cl)ccc2O)n[nH]1	–	2.66 µM (active)
COc1ccc(Nc2cnc3ccc(-c4ccc(OC)c(OC)c4)nn23)cc1	–	1.72 µM (active)
Cc1ccc(N(C)C2=NC(=O)CS2)cc1Cl	–	9.44 µM (active)
Cc1nc(-c2ccc(F)cc2)n(CC(=O)Nc2cccc(Cl)c2)c(=O)c1CCO	–	15 µM (active)
CCCCn1c2c(c(=N)c3c1CCC3)CCC2	–	8.41 µM (active)
Cc1cc2nn(-c3ccc(F)cc3)nc2cc1N	2.12%	–
CC(=O)N(C)C1=C(N2CCOCC2)C(=O)c2ccccc2C1=O	–	0.842 µM (active)
COc1ccc(C(=O)/C=C/Nc2cc(C)ccn2)cc1	4.09%	–
CCC1Oc2ccc(NC(=O)COC)cc2CN(Cc2ccc(F)cc2)C1=O (centres undefined)	-29.7%	–
CCCC(=O)N1CCn2c(nnc2[C@@H]2C[C@@H](O)CN2Cc2ccccc2)C1	17.5%	–
COCCOC1CCOC2(CCN(C(=O)c3ccco3)CC2)C1 (centres undefined)	-41.3%	–
Cc1ccc(-n2nc3n(c2=O)CCN(C(=O)c2cccc(Cl)c2)C3)cc1	67.3%	–
Cc1ccc(NC(=O)Cn2cccc2-c2nc(-c3ccccc3)no2)c(C)c1	17.6%	–
COc1ccc(C(=O)NCc2nnc3ccc(-c4ccc(Cl)cc4)nn23)cc1F	1.75%	–
COc1cc2c(C(=O)N3CCN(c4cc(Cl)ccc4C)CC3)cn(CC(C)C)c(=O)c2cc1OC	–	15 µM (active)
CN(C1CCCCC1)S(=O)(=O)c1ccc2c(c1)c(=O)c(C(=O)N1CCN(c3ccccc3F)CC1)cn2C	69%	–
N#Cc1cc(C#N)c(N2CCN(c3cccc(Cl)n3)CC2)nc1N	–	3.35 µM (active)
COc1cc2nc(Nc3ccc(C)c(C)c3)nc(N)c2cc1OC	–	0.75 µM (active)
COc1cccc(NC(=O)CSc2nc(=O)[nH]c3c2CCCC3)c1	-1.41%	–
O=C(NCc1ccco1)c1ccc2c(c1)N(Cc1c(F)cccc1Cl)C(=O)c1ccccc1S2	–	13.3 µM (active)
COc1ccc(CC(=O)N2CCC(Oc3ncccc3C(=O)N3CCCCC3)C2)cc1 (centres undefined)	–	9.44 µM (active)
CCOC(=O)c1c(N)sc2c1CCN(Cc1ccccc1)C2	–	5.31 µM (active)
N#Cc1ccc(CN2CC[C@@H]3C(=O)NCCCCCCN(Cc4ccncc4)[C@@H]3C2)cc1	–	10.6 µM (active)

Structure (SMILES)	activity change, negative = inhibition	Potency
O=c1c2cc3c(nc2ncn1Cc1ccccc1F)CCCC3	0%	–
c1ccc(-c2nc(N3CCCCCC3)c3ccccc3n2)nc1	–	1.68 µM (active)
O=C(Nc1ccc(Cl)cc1)N1CCn2c(nn(-c3ccc([N+](=O)[O-])cc3)c2=O)C1	26.1%	–
COc1ccc(S(=O)(=O)N2CCCCCC2)cc1NC(=O)c1c2c(nc3ccccc13)CCN(Cc1ccccc1)C2	–	4.73 µM (active)
CCc1cc(C(=O)OC)c(NC(=O)CN2CCN(C(=O)c3ccco3)CC2)s1	–	5.96 µM (active)
CCN1Cc2nc(OC)c(CNC(=O)C(C)n3cc(C)cn3)cc2C1=O (centres undefined)	0%	–
CCc1nc2cc(N3CCC(C(=O)NCc4ccc5c(c4)OCO5)CC3)cnc2nc1CC	-21.2%	–
Cc1nc(-c2ccccn2)nc(N(C)c2ccccc2)c1Cl	–	5.31 µM (active)
COc1ccc(C(=O)NCc2nc(-c3cccc(C)c3)no2)cc1OC	18%	–
COc1ccc(-n2c(-c3ccc(Br)cc3)c[n+]3c2CCc2ccccc2-3)cc1	–	4.22 µM (active)
COc1ccc(-c2cc3c(=O)n(CCNC(=O)c4ccc(OC)cc4OC)ccn3n2)cc1	-17.1%	–
CC(C)CC(NC(=O)C(NC(=O)OC(C)(C)C)C(C)C)C(=O)NC(CCC(=O)OCc1ccccc1)C(N)=O (centres undefined)	–	8.41 µM (active)
CN1CC2(CCN(S(=O)(=O)c3ccc(C#N)cc3)CC2)CC1C(=O)N1CCOCC1 (centres undefined)	1.39%	–
CCC(=O)N(C1CCOCC1)C1CCN(Cc2cccc(Cl)c2)CC1	9.38%	–
OC(CN1CCC(Cc2ccc(F)cc2)CC1)c1ccc(Cl)cc1 (centres undefined)	-97.7%	–
CCOc1ccc(-c2nonc2NC(=O)COc2c(C)cc(C)cc2C)cc1OCC	3.46%	–
Cc1ccc2nc(-c3sc4nc(C)ccc4c3N)[nH]c2c1	-26.6%	–
O=C(CN1CCC(n2nnc3cc(F)ccc32)CC1)Nc1ccccc1N1CCOCC1	–	5.31 µM (active)
COc1ccc2[nH]c3c(c2c1)CCNC31CCN(C(=O)C(C)(C)C)CC1	4.8%	–
COc1ccc(-c2cc(C(=O)O)n(Cc3ccccc3)n2)cc1	16.6%	–
CC(C)c1noc(-c2cn(C3CCCN(C(=O)c4ccc(N(C)C)cc4)C3)nn2)n1 (centres undefined)	-13.1%	–
CN(C)c1ccc(CC(=O)N2CC[C@@](C)(O)[C@@H](O)C2)cc1	24.5%	–
Cc1cn2nc(C(=O)N3CCC(NC(=O)c4nccc5ccccc45)CC3)cc2c(=O)[nH]1	33.3%	–

Structure (SMILES)	activity change, negative = inhibition	Potency
COc1ccc(S(=O)(=O)N(C)C)cc1NC(C)C(=O)Nc1cccc(C#N)c1 (centres undefined)	–	6.68 µM (active)
COc1ccccc1-c1nnc(C2CCN(C(=O)c3ccc(Cl)cc3)CC2)o1	45%	–
CCCCOCc1cc(CN2CCN(c3cccc(Cl)c3)CC2)c(O)c2ncccc12	–	6.68 µM (active)
CCCCCCSc1ccc([C@H]2N[C@@](Cc3ccccc3)(C(=O)OC)[C@H]3C(=O)N(CC)C(=O)[C@@H]23)cc1	–	3.35 µM (active)
CC(C)(C)OC(=O)N1CCC(CC2CC(c3ccccc3)=NO2)(C(=O)NCc2ccccc2)CC1 (centres undefined)	–	2.66 µM (active)
Cc1nn(-c2ccccc2)c2c1C(O)n1c(nc3ccccc31)S2 (centres undefined)	–	5.31 µM (active)
CCN1C(=O)c2cccc3c(S(=O)(=O)Nc4ccccc4)ccc1c23	37.8%	–
CCOc1cccc(CN2C[C@@H]3C(=O)N(CCN4CCc5ccccc5C4)C(=O)[C@@H]3C2)c1	-2.17%	–
Cc1cc(C)c(CNC(=O)c2cc(-c3ccnn3C)cc3c2OCCN3C(C)C)c(=O)[nH]1	–	15.3 µM (active)
Cc1nccn1CC(=O)N1C[C@@H](COCC2CC2)[C@H](c2ccncc2)C1	34.9%	–
CC1=NS(=O)(=O)N(Cc2ccc(F)c(F)c2)C=C1C(=O)O	15.4%	–
CNC(=O)[C@@H]1CN(C(=O)c2c[nH]c3ccccc23)C[C@H]1COC	-9.93%	–
COc1ccc(C(=O)N[C@@H]2CCC[C@@H]2C(=O)N2CCN(C(=O)c3ccco3)CC2)cn1	10.4%	–
Cc1ccc(-c2cc(C(F)F)n3ncc(C(=O)N4CCCCC4c4cccnc4)c3n2)cc1 (centres undefined)	–	2.37 µM (active)
COc1cnc(-c2ccccn2)nc1NC(C)C	–	5.31 µM (active)
CCOc1ccc(C2C(C(=O)Nc3ccccc3)=C(C)N=c3s/c(=C/c4cccc(OCC(=O)O)c4)c(=O)n32)cc1 (centres undefined)	–	5.31 µM (active)
O=C(Nc1ccccc1)c1cnc(N2CCCCC2)c2ccccc12	6.64%	–
CCN(CC)C(=O)N1CCCCC1c1noc(COc2ccc(F)cc2)n1 (centres undefined)	6.79%	–
CC1(C)N=C(N)N=C(N)N1c1ccc(OCCCOc2ccccc2)c(Cl)c1	–	2.99 µM (active)
Fc1cccc(NC(=S)NNc2c3ccccc3nc3ccccc23)c1	–	15 µM (active)
Cc1ccccc1C(=O)N1CCC(c2nn(-c3ccc(Cl)cc3)c(=O)[nH]2)CC1	-11.6%	–
CN(c1ccccc1)c1cc(=O)c2ccnc(-c3ccncc3)c2o1	7.74% [at 43.1 µM]	–
COc1ccc(C(=O)NCc2nnc3ccc(-c4ccc(F)cc4)nn23)c(OC)c1	1.1%	–

Structure (SMILES)	activity change, negative = inhibition	Potency
CCOC(=O)c1c(C)[nH]c(C)c1S(=O)(=O)N1CCN(c2cccc(C(F)(F)F)c2)CC1	19.3%	–
COc1cc(=O)n2c(c1C(=O)Nc1ccc(N(C)C)cc1)CCCC2	–	10.6 µM (active)
CCn1nnc(NC(=O)c2ccc(C(C)(C)C)cc2)n1	–	9.44 µM (active)
C=CCCC(CN1CCCC1)Oc1ccc(C(=O)N2CCCC2)cn1 (centres undefined)	–	13.3 µM (active)
O=C(Nc1ccncc1)C1c2ccccc2Oc2ccccc21	-9.75%	–
CCOc1cc(C2NC(=O)c3c(sc4c3CCN(C)C4)N2)ccc1OC(=O)c1ccccc1Cl (centres undefined)	28.3%	–
CCCC(C)N1CC2(CCN(C(=O)Cn3nc(C)cc3C)CC2)OC1=O (centres undefined)	20.9%	–
COc1ccc(CNC(=O)C2CCN(C(=O)c3cc4c(=O)[nH]c(C)cn4n3)CC2)cc1	2.01%	–
Cc1ccc(CN2CCOC[C@H]2c2ncc(C(C)(C)C)[nH]2)cc1	–	13.7 µM (active)
CCCCCC(O)(c1ccc(OC)cc1)C(CN1CCOCC1)c1ccccc1 (centres undefined)	–	2.11 µM (active)
COc1cc2c(cc1OC)CN(C(=O)c1ccco1)CC2	46.3%	–
O=C(Nc1ccncc1)c1cc(-c2cccc(Br)c2)nc2ccccc12	–	13.3 µM (active)
Cc1ccc2sc(N3CCN(C(=O)c4ccc([N+](=O)[O-])o4)CC3)nc2c1C	–	5.31 µM (active)
c1ccc(Oc2ccc(Nc3cnc4ccc(N5CCOCC5)nn34)cc2)cc1	–	7.69 µM (active)
COc1ccc2[nH]c(C[C@@H]3C[C@@H](C(C)C)[C@H](CNCc4cccnc4)C=C3C)nc2n1	–	19.3 µM (active)
CC(C)[N+](C)(C)CC(O)COc1cccc2ccccc12 (centres undefined)	32.3%	–
Oc1ccccc1Nc1nc(NCc2ccco2)c2ccccc2n1	–	2.99 µM (active)
COc1cc(NS(=O)(=O)c2cnc(N)nc2)cc(OC)c1	0%	–
CCc1noc(-c2ccn3c(CNC(=O)Cc4ccccc4OC)nnc3c2)n1	8.77%	–
O=C(c1ccccc1F)N1CCC(Oc2ncccc2C(=O)N2CCCCC2)C1 (centres undefined)	14.2%	–
